Source: PubChem BioAssay AID602229 (The Scripps Research Institute Molecular Screening Center, 2012)
About 1,300 (0.36%) of roughly 360,000 compounds were called active. This is one part of a sample in which actives are shown more often than they occur.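 How the source made its calls: active means inhibition above the mean of all tested compounds plus 3 SD (cut at about 70% in these data); inactive means the rest.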

These compounds were tested against Photoreceptor-specific nuclear receptor (Homo sapiens) (UniProt Q9Y5X4) (assay: NCOR release from NR2E3 in cells – cell-based, luminescence, CHO-S, Gal4-NCOR/VP16-NR2E3, primary screen (AID 602229;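 further: 0% = DMSO with NR2E3 transfected cells and 100% = cells lacking NR2E3 construct; higher means lower luciferase signal from less NR2E3 corepressor binding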)). Settings: CHO-S Gal4-NCOR/VP16-NR2E3 two-hybrid, luciferase; at 3.98 µM; stronger effect = higher value.
Chain of Photoreceptor-specific nuclear receptor (Homo sapiens) (Q9Y5X4 whole entry, looked up, the tested form may be a part): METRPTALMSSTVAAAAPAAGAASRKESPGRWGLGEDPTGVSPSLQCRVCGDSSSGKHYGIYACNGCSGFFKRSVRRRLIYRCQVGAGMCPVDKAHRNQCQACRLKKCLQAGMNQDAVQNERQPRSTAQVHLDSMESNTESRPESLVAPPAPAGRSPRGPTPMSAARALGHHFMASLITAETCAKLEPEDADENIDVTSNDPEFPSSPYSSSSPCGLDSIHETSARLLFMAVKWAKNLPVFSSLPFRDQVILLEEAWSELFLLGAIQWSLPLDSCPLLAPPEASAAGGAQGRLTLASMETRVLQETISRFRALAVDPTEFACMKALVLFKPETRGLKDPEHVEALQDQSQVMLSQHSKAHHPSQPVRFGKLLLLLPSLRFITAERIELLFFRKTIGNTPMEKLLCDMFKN

| SMILES | inhibition of corepressor binding |
| --- | --- |
| COc1cccc(CNc2nc(NCc3cccs3)nc3ccsc23)c1 | 88.5% (active) |
| CN(CC(=O)NCCN1CCOCC1)S(=O)(=O)c1ccc(F)cc1 | -42.2% (inactive) |
| C=CCn1c(C)cc(C2=NNC(=NCC)SC2)c1C | 89.3% (active) |
| COC(=O)c1sccc1NC(=O)CSc1ccccc1NS(=O)(=O)c1cc(Cl)ccc1Cl | 89.8% (active) |
| Cc1c(C(=O)N(Cc2ccccc2)Cc2cccnc2)cnn1-c1ccc(F)cc1 | 0.5% (inactive) |
| COC(=O)c1sccc1NS(=O)(=O)c1ccc(F)cc1F | -9.53% (inactive) |
| O=C(CN(CC1CCCO1)C(=O)CNS(=O)(=O)c1ccccc1)NCc1ccccc1 (stereo unspecified) | -7.79% (inactive) |
| O=C(C1CCCO1)N(Cc1ccccc1)c1ccccc1 (stereo unspecified) | -3.43% (inactive) |
| Cc1ccnc(NC(=O)Cn2ccc([N+](=O)[O-])n2)c1 | -2.77% (inactive) |
| O=C(CN1C(=O)CCS(=O)(=O)c2ccccc21)NCc1ccc(F)cc1 | -8.57% (inactive) |
| c1ccc(C(=NNc2nc3ccccc3s2)c2ccccn2)cc1 | 89.7% (active) |
| CCn1nc(C)c(CN2CCN(Cc3ccc(OC)c(C)c3C)C(CCO)C2)c1C (stereo unspecified) | -29.8% (inactive) |
| CCOc1ccc(S(=O)(=O)N2CCCCCC2)c2ccccc12 | 75.7% (active) |
| CCCC(=O)N1CCC1(C)C(=O)Nc1ccc(-n2cncn2)cc1 (stereo unspecified) | 1.35% (inactive) |
| CCOC(=O)N1CCN(S(=O)(=O)c2cc(Br)cc3c2N(C(=O)C2CC2)CC3)CC1 | -15.4% (inactive) |
| O=C(CN1CCC(NC(=O)C2CC2)CC1)Nc1ccccc1[N+](=O)[O-] | -17.5% (inactive) |
| CC(=O)c1ccc(NC(=O)C2CCCN2S(=O)(=O)c2cccs2)cc1 (stereo unspecified) | -7.87% (inactive) |
| O=S1(=O)CC(N2CCSCC2)CN1Cc1cn(Cc2cccc(Cl)c2)nn1 (stereo unspecified) | -19.4% (inactive) |
| COc1ccc(-n2nc(C(=O)Nc3cc(OC)c(OC)c(OC)c3)c3ccccc3c2=O)c(OC)c1 | -8.33% (inactive) |
| COc1ccc(S(=O)(=O)N2CCN(C(C)C(=O)Nc3ccc(C(C)C)cc3)CC2)cc1 (stereo unspecified) | 94.6% (active) |
| O=C(Nc1ccc(Br)cc1)c1cc(S(=O)(=O)Nc2ccccn2)ccc1Cl | 0.47% (inactive) |
| COc1ccc(OC)c(Nc2nc3ccccc3n3cnnc23)c1 | 19.4% (inactive) |
| CCC(C)N1C(=O)S/C(=C/c2ccc(Sc3nc4ccccc4[nH]3)o2)C1=O (stereo unspecified) | 78.5% (active) |

| SMILES | inhibition of corepressor binding |
| --- | --- |
| Cc1cc2oc(=O)cc(CN(C)Cc3ccc(OC(F)F)cc3)c2cc1Cl | -26% (inactive) |
| NC(=O)COC(=O)c1ccc2c(c1)C(=O)N(Cc1ccco1)C2=O | -5.79% (inactive) |
| COc1ccc(S(=O)(=O)n2nc(C)c(S(=O)(=O)N3CCOCC3)c2C)cc1 | -29.6% (inactive) |
| CCOc1ccccc1N1CCN(C(=O)c2ccc3[nH]c(C)c(C)c3c2)CC1 | -57.3% (inactive) |
| O=C(c1ccc(N2CCCC2=O)cc1)N1CCN(c2ccc(C(F)(F)F)cc2[N+](=O)[O-])CC1 | 82.8% (active) |
| COc1cnc(-c2ccccn2)nc1Oc1ccc(C(C)(C)C)cc1 | 103% (active) |
| CC1(C)OC(=O)C2=C(CC(c3ccccc3)OC2CCc2ccccc2)O1 (stereo unspecified) | -2.84% (inactive) |
| Cn1c(=O)oc2cc(S(=O)(=O)N3CCC(C(=O)Nc4ccc(OC(F)(F)F)cc4)CC3)ccc21 | -16.6% (inactive) |
| Cc1ccc(S(=O)(=O)N2CCN(C(=O)Cc3sc(C)nc3-c3ccc(F)cc3)CC2)c(C)c1 | -15.2% (inactive) |
| Cc1ccc(F)cc1NC(=O)CSCc1c(C)noc1C | -16.1% (inactive) |
| CC(C)OCCCNc1ncnc2c1[nH]c1ccc(F)cc12 | 75.6% (active) |
| COc1cccc(N2CCN(C(=O)C3CCCN(S(=O)(=O)c4cnc[nH]4)C3)CC2)c1 (stereo unspecified) | -11% (inactive) |
| CC(C)(C)C(=O)COC(=O)c1cc(S(=O)(=O)N2CCCCC2)ccc1N1CCOCC1 | -9.47% (inactive) |
| Cn1nccc1C(=O)NC1CCCc2c1cnn2-c1ccccc1F (stereo unspecified) | 105% (active) |
| CN(O)C(=S)c1ccccc1 | 98.8% (active) |
| CCCCC[C@@H]1C=C(C(=O)OCC)[C@H](c2ccccc2)N1S(=O)(=O)c1ccc(C)cc1 | 16.2% (inactive) |
| CCCn1nnnc1NCc1ccc(CC)cc1 | 8.66% (inactive) |
| O=C1C=C(c2ccnc3cc(Cl)ccc23)C[C@@H](c2ccc3c(c2)OCO3)C1 | 85.8% (active) |
| Cc1ccc(NC(=O)C(C)OC(=O)Cc2c[nH]c3ccccc23)cc1S(=O)(=O)N1CCOCC1 (stereo unspecified) | 20.8% (inactive) |
| COc1ccc(C(=O)NC2CC(C)(C)Cc3c2cnn3-c2ccccc2)c(OC)c1 (stereo unspecified) | -23.7% (inactive) |
| O=S(=O)(c1ccc(F)cc1)N1CCN=C1SCc1cccc(F)c1 | 3.65% (inactive) |
| O=C1CC(=O)Nc2cc(S(=O)(=O)N3CCN(c4cccc(C(F)(F)F)c4)CC3)ccc2N1 | -3.07% (inactive) |
| CCc1ccc(CNC(=O)CCc2nc(-c3cccs3)no2)cc1 | -4.34% (inactive) |

| SMILES | inhibition of corepressor binding |
| --- | --- |
| CCOC(=O)c1sc(C)c2c1NC(C)(c1cccc3ccccc13)NC2=O (stereo unspecified) | -1.53% (inactive) |
| COc1cc(NC(=O)c2ccccc2NS(=O)(=O)c2ccc(Cl)s2)cc(OC)c1 | 97.8% (active) |
| CC1CN(Cc2ccco2)C(=S)N(c2ccccc2)C1=O (stereo unspecified) | 10.4% (inactive) |
| CC(=O)Nc1ccc(S(=O)(=O)NCC(=O)OCc2cc(=O)oc3ccc4ccccc4c23)cc1 | -8.3% (inactive) |
| CCN1C(=O)/C(=C\N2CCOCC2)SC1=S | -3.91% (inactive) |
| CCOc1ccc(-c2noc(CCC(=O)NC3CCCC3)n2)cc1OC | 4.53% (inactive) |
| CCOC(=O)C1=NNC2(c3ccc(Cl)cc3)C(=O)N(c3cc(C)cc(C)c3)C(=O)C12 (stereo unspecified) | 3.14% (inactive) |
| COc1cc(NS(=O)(=O)c2ccc3ccccc3c2)c2ncccc2c1 | 48% (inactive) |
| Cc1ccc(Cn2cc(CN3CC(N4CCN(C)CC4)CS3(=O)=O)nn2)cc1 (stereo unspecified) | 9.78% (inactive) |
| CS(=O)(=O)Nc1ccccc1N=C(c1ccccc1)c1ccccc1 | 7.7% (inactive) |
| COC(=O)c1scc(C)c1NC(=O)CSc1ccc(Cl)cc1 | 2.57% (inactive) |
| COc1ccc(OC)c(NC(=O)CN(C)CCOc2ccc(Br)cc2)c1 | 7.2% (inactive) |
| O=C(Cc1ccc(S(=O)(=O)N2CCOCC2)s1)N1CCN(c2ccc(C(F)(F)F)cc2[N+](=O)[O-])CC1 | 27.1% (inactive) |
| CCOC(=O)C1=C(CNC2CCCCC2)NC(=O)NC1c1cc(C)ccc1C (stereo unspecified) | -26.1% (inactive) |
| CC1=C(C(=O)NC2CC(C)(C)Cc3c2cnn3-c2ccc(C)cc2)OCCO1 (stereo unspecified) | -12.3% (inactive) |
| CCCC(=O)Nc1nnc(CC(=O)OCC)s1 | 12.6% (inactive) |
| Cc1nc2c(-c3ccccc3)c(C)[nH]n2c(=O)c1Cl | 9.97% (inactive) |
| COc1ccc2nc(-c3ccccn3)ccc2c1 | -147% (inactive) |
| CCN(C(=O)CSc1nnnn1-c1ccc(OC)cc1)C1CCS(=O)(=O)C1 (stereo unspecified) | -16.1% (inactive) |
| CCCCn1nnnc1C(c1ccccc1)N1CCN(c2ccccc2OC)CC1 (stereo unspecified) | -15.1% (inactive) |
| CCCc1cc(=O)n2[nH]c(C)c(-c3ccc(Cl)cc3)c2n1 | 43.4% (inactive) |
| CC(C)c1ccc(S(=O)(=O)N2CCN(C(C)C(=O)NC3CCCC3)CC2)cc1 (stereo unspecified) | -5.61% (inactive) |
| CCOCCCNC(=O)C(=O)NCCCOCC | 8.99% (inactive) |

| SMILES | inhibition of corepressor binding |
| --- | --- |
| CCCCCCCCn1c2c(c(=N)c3c1CCC3)CCCC2 | 92% (active) |
| COc1ccccc1-c1nn(Cc2ccccc2)cc1C(=O)N1CCN(c2ncccn2)CC1 | -28.8% (inactive) |
| CCCOc1ccc(CN(CCO)CCO)cc1C(=O)OC | 5.92% (inactive) |
| Cc1cc(C(=O)OCC(=O)Nc2ccccc2Cl)c(C)o1 | -11.3% (inactive) |
| OC[C@@H]1CN(Cc2cccs2)C[C@H](n2cnc3c(NC4CCCC4)ncnc32)O1 | -11.2% (inactive) |
| Cc1ccsc1C(=O)OCC(=O)c1cc(C)n(CC2CCCO2)c1C (stereo unspecified) | 89.5% (active) |
| Cc1csc(OCC(=O)Nc2ccc(C)c(C)c2)n1 | -16.6% (inactive) |
| COC(=O)C1C(=O)c2c([nH]c(C(=O)OCCSC)c2C)CC1C (stereo unspecified) | -86.8% (inactive) |
| COc1cccc(CNC(C)C(=O)Nc2ccc(S(=O)(=O)N3CCCC3)cc2)c1 (stereo unspecified) | 3.95% (inactive) |
| O=C(CCC1CCCC1)N=C1SC2CS(=O)(=O)CC2N1Cc1ccccc1 (stereo unspecified) | -16.6% (inactive) |
| CC(C)(C)Nc1nc(-c2ccccn2)nc2ccccc12 | 98.8% (active) |
| COc1cccc(N(CC(=O)NC2CCCC2)C(=O)CCCC(=O)Nc2ccccn2)c1 | -5.7% (inactive) |
| Cc1ccc(S(=O)(=O)NC(C)C(=O)NCc2ccc(Cl)cc2)cc1 (stereo unspecified) | -5.53% (inactive) |
| CC(/C=C/c1ccco1)=N/NC(=O)C1COc2ccccc2O1 (stereo unspecified) | -22.3% (inactive) |
| O=C(CSc1ccccn1)N1CCN(S(=O)(=O)c2ccc(Cl)cc2)CC1 | -21.8% (inactive) |
| COc1ccc(NC(=O)C2=NNC(=O)CC2)cc1S(=O)(=O)N1CCCCC1 | -7.29% (inactive) |
| O=C(Nc1ccccc1Cl)/C(Cl)=C(\Cl)S(=O)c1ccccc1 (stereo unspecified) | 90.4% (active) |
| COc1ccc(NC(=O)/C(Cl)=C(/Cl)S(=O)Cc2ccc(C)cc2)cn1 (stereo unspecified) | 84.1% (active) |
| CN(CCc1cnn(C)c1)Cc1cn(C)nc1-c1ccccc1F | -12.1% (inactive) |
| COc1ccc(S(=O)(=O)NCCCCOc2ccc(Cl)cc2)cc1 | 96.7% (active) |
| CC1(C(=O)NS(=O)(=O)c2ccc(Cl)cc2)CCN1C(=O)CC1CCCC1 (stereo unspecified) | 9.74% (inactive) |
| CCc1cccc(NC(=O)C2CCCN(S(=O)(=O)c3ccc4[nH]c(=O)ccc4c3)C2)c1 (stereo unspecified) | -18.2% (inactive) |
